Reference: PubChem BioAssay (NCI)
About 83,000 compounds went through this panel and 20% of them were active in at least one assay; those are over-represented in the sample as a whole.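 Values shown are percent growth following 48 h exposure of cells in 96-well plates to a single concentration of compound; below 10 was considered active.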 Active and inactive are the calls of the source.

Legend:
Test in all cases: NCI-60 one-dose screen, 48 h (100 = growth as untreated, 0 = no growth, -100 = all killed)
Details in all cases: 10 µM unless noted
[1] = tested on: SK-MEL-2 melanoma
[2] = tested on: EKVX NSCLC
[3] = tested on: SN12C renal
[4] = tested on: UO-31 renal
[5] = tested on: TK-10 renal
[6] = tested on: ACHN renal
[7] = tested on: CAKI-1 renal
[8] = tested on: A498 renal
[9] = tested on: CCRF-CEM leukemia
[10] = tested on: MOLT-4 leukemia
[11] = tested on: SR leukemia
[12] = tested on: RPMI-8226 leukemia
[13] = tested on: OVCAR-8 ovarian
[14] = tested on: OVCAR-5 ovarian
[15] = tested on: OVCAR-4 ovarian
[16] = tested on: SK-OV-3 ovarian
[17] = tested on: IGROV1 ovarian
[18] = tested on: OVCAR-3 ovarian
[19] = tested on: HS 578T breast
[20] = tested on: NCI/ADR-RES ovarian

Measured: growth

COc1ccc(/C(=C/c2ccc3ccccc3c2)c2nn[nH]n2)cc1OC
inactive: [1] 40.3% | [2] 43.9% | [3] 37.2% | [4] 41.4% | [5] 54.5% | [6] 54.4% | [7] 23.3% | [8] 14.5% | [9] 19.7% | [10] 37.8% | [11] 15% | [12] 16.6% | [13] 40.5% | [14] 60% | [15] 62.7% | [16] 39% | [17] 48.7% | [19] 36.5%
active: [18] -17.3% | [20] -15.4%

CC/C=C\C[C@H](O)C/C=C1/C(=O)C=C[C@@H]1C/C=C\CCCC(=O)NC
active: [3] -3.66% | [4] -76.8% | [5] -8.31% | [6] -86.1% | [7] 4.85% | [9] -14.6% | [10] -14.1% | [11] -27% | [12] -3.18% | [17] 7.71% | [18] 4.67% | [20] 6.92%
inactive: [1] 16.1% | [2] 23.8% | [8] 56.1% | [13] 11.1% | [14] 20.2% | [15] 44.4% | [16] 11.4% | [19] 47.7%

CS(=O)CCCCCN=C=S (stereo not given)
active: [1] 6.73% | [3] -17% | [4] 1.81% | [5] -27.7% | [6] -45.5% | [7] -15.3% | [8] -25.9% | [9] -7.32% | [10] -13% | [11] -13.9% | [12] 5.22% | [13] -8.89% | [16] 8.97% | [17] 7.98% | [18] -20.4% | [20] 1.36%
inactive: [2] 12.8% | [14] 11.6% | [15] 21.4% | [19] 11.6%

COc1cc(-c2nc3ccccc3s2)ccc1NC(=O)COc1ccc(Cl)cc1
active: [7] 6.38% | [13] -3.09% | [15] 6.47%
inactive: [1] 78.5% | [2] 57.4% | [3] 58.6% | [4] 47.3% | [5] 35.6% | [6] 40% | [8] 97.3% | [9] 98.5% | [10] 86% | [11] 83.6% | [12] 63.5% | [14] 61.8% | [16] 87.1% | [17] 24.6% | [18] 42.4% | [19] 44.7% | [20] 33.2%

CCCCN(CCCC)Cc1c(C)[nH]c2cc(OC)ccc2c1=O
inactive: [1] 110% | [2] 104% | [3] 104% | [4] 81.2% | [5] 104% | [6] 110% | [7] 99.1% | [8] 95.8% | [9] 95.8% | [10] 90.9% | [11] 92.8% | [12] 99.7% | [13] 91.9% | [14] 119% | [15] 106% | [16] 92.2% | [17] 113% | [18] 96.6% | [19] 103% | [20] 104%

COc1cnc2c(c1)C(=O)c1c-2n(CCCN2CCNCC2)c(=O)c2cc([N+](=O)[O-])ccc12
inactive: [1] 77.8% | [5] 32.4% | [8] 16.9% | [19] 70.7%
active: [2] -64.6% | [3] -71.5% | [4] -79.3% | [6] -88.4% | [7] -94.5% | [9] -23% | [10] -4.73% | [11] -21.7% | [12] -37.1% | [13] -52.8% | [14] -77.9% | [15] -77.1% | [16] 3.11% | [17] -58.3% | [18] -83.1% | [20] -44.3%

C/C(Cc1ccc(Cl)cc1)=C(\c1ccc(OCCN2CCCCCC2)cc1)c1ccc(OC(=O)Cc2ccccc2)cc1
active: [11] 1.29%
inactive: [1] 90.6% | [2] 90.2% | [3] 68.7% | [4] 44.6% | [5] 86.7% | [6] 85.2% | [7] 79.4% | [8] 92.5% | [9] 57.2% | [10] 24.4% | [12] 33% | [13] 72.1% | [14] 73.8% | [15] 85% | [16] 90.6% | [17] 44.9% | [18] 69.6% | [19] 62.3% | [20] 72.4%

CCOC(=O)c1cnc2ccc(OC)cc2c1Nc1cccc(S(=O)(=O)NC)c1
inactive: [1] 102% | [2] 104% | [3] 92.9% | [4] 93.6% | [5] 110% | [6] 91.5% | [7] 89.4% | [8] 95.9% | [9] 93% | [10] 99.2% | [11] 95.6% | [12] 51.6% | [13] 100% | [14] 102% | [15] 104% | [16] 113% | [17] 113% | [18] 103% | [19] 52.3% | [20] 90%
